Screening results (PubChem)
Shown are actives, neighbours in structure and some others; about 2.9% of the full set was active somewhere.
Mcl1 Bid PPI = disrupts binding of human Mcl-1 to Bid peptide. Q07820. TR-FRET Mcl-1/Bid-Dy647 peptide binding, 1536-well. inhibition, % at 21.7 µM. 220,000 tested, 0.97% active. AID 1021;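 active = compounds that cut the binding signal by more than half at the single screening dose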;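 also: His-tagged Mcl-1 with europium anti-His antibody binding Bid BH3 peptide; 0% = Mcl-1 plus peptide wells and 100% = peptide-only wells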
Mcl-1 Bim block = disrupts Bim peptide binding to human Mcl-1 | inhibition, % at 10 µM | Q07820 | AID 1009 | Bead-based flow cytometry, Bim peptide-Mcl-1 binding | 190,000 tested, 0.1% active; in the data active = inhibition above about 40%;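 also: 0% = no compound tracer wells and 100% = peptide blocker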
Mcl1 Noxa PPI = Mcl-1/Noxa interaction inhibition; Q07820; TR-FRET Mcl-1/Noxa peptide binding, 2 h; inhibition, % at 21.7 µM; 220,000 tested, 1.5% active; AID 1022;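 active = compounds that cut the protein-peptide binding signal by more than 50% relative to plate controls in a single-dose test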;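 also: His-tagged Mcl-1 with rhodamine Noxa BH3 peptide and terbium anti-His antibody; 0% = Mcl-1 plus Noxa peptide wells and 100% = peptide-only wells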
Hck-Nef inh = blocks Nef-activated human Hck kinase. P08631. AID 463187. 220,000 tested, 0.68% active. Recombinant Hck-YEEI plus Nef, Z-Lyte FRET kinase assay. inhibition, % at 20 µM;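 active = Hck-Nef kinase inhibition above about 50%, limit read from the data; inactive = inhibition below that limit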;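 also: 0% = DMSO with Hck plus Nef and 100% = Hck alone without Nef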
Target sequence (P08631 whole entry, looked up): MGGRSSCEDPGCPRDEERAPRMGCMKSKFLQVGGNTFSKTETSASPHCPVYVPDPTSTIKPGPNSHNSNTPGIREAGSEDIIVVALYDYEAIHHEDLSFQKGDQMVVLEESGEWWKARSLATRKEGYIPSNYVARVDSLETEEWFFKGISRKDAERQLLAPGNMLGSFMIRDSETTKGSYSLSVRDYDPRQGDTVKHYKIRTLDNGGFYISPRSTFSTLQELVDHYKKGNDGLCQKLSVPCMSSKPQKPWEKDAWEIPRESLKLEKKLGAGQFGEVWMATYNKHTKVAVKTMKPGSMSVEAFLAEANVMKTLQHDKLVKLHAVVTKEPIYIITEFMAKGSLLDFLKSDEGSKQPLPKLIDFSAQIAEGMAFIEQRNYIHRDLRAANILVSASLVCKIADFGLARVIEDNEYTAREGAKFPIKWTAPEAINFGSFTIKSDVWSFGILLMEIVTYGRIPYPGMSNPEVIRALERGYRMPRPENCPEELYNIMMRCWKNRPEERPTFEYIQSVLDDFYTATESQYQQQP
Pf gametocyte = kills late stage P. falciparum gametocytes | 150,000 tested, 0.065% active | AID 743093 | inhibition, % at 10.9 µM | P. falciparum stage V gametocytes, ATP luminescence, 24 h;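 active = inhibition above the mean plus 3 SD of compounds within the control limits, set per campaign, cut at about 38% in these data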;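 also: 0% = DMSO wells and 100% = medium only without gametocytes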
14-3-3 Bad inh = disrupts binding of bovine 14-3-3 zeta to phospho-Bad peptide; TR-FRET 14-3-3zeta/Dy647-pBad peptide displacement, 1 h; inhibition, % at 21.7 µM; 220,000 tested, 0.71% active;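 active = inhibition above about 70%, limit read from the data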;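 also: 0% = full 14-3-3 plus peptide FRET controls and 100% = background without 14-3-3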
* = called active by the depositor; [ ] = another dose, or the depositor's remark.

`CSc1nc(NCc2ccco2)c2sc3nc(C(C)C)c4c(c3c2n1)CC(C)(C)OC4` gave Mcl1 Bid PPI -5.5, Mcl-1 Bim block 1.0, Mcl1 Noxa PPI -41.1, Hck-Nef inh 0.0, Pf gametocyte 8.1 and 14-3-3 Bad inh -6.1.
Screening COCc1cc(C)nc(OCC(=O)N/N=C/c2ccc(-c3cc([N+](=O)[O-])ccc3C)o2)c1C#N returned Mcl1 Bid PPI -11.0, Mcl-1 Bim block -1.0, Mcl1 Noxa PPI 27.5, Hck-Nef inh 3.0 and 14-3-3 Bad inh -2.9.
Screening Cc1ccc(C2(CCNCc3ccc(N(C)C)cc3)CCOC(C(C)C)C2)cc1 (centres undefined) returned Mcl1 Bid PPI -35.1, Mcl-1 Bim block 0.0, Mcl1 Noxa PPI 56.4*, Hck-Nef inh 2.7 and 14-3-3 Bad inh -3.7.
COc1ccc(C2CC(=O)c3cnc(Nc4cc(C)cc(C)c4)nc3C2)cc1 (centres undefined) was read as Mcl1 Bid PPI -8.9, Mcl-1 Bim block 4.0, Mcl1 Noxa PPI 8.5, Hck-Nef inh 1.8, Pf gametocyte 2.7 and 14-3-3 Bad inh 75.6*.
Screening CC(=O)Nc1ccc(N=NC2C(=O)N(C(N)=S)N=C2C)cc1 (centres undefined) returned Pf gametocyte 12.3.
`O=C(/C=C/Nc1ccc([N+](=O)[O-])cc1)c1ccc(Br)cc1` gave Mcl1 Bid PPI 14.6, Mcl-1 Bim block 0.0, Mcl1 Noxa PPI 53.1*, Hck-Nef inh 4.6, Pf gametocyte 0.7 and 14-3-3 Bad inh 24.6.
Screening Cn1c(CSCc2ccc(Cl)cc2)nnc1SCC(=O)Nc1nc2ccccc2s1 returned Mcl1 Bid PPI 62.0*, Mcl-1 Bim block -1.0, Mcl1 Noxa PPI 0.6, Hck-Nef inh -4.8, Pf gametocyte 23.8 and 14-3-3 Bad inh -6.3.
For CC(C)c1ccc(S(=O)(=O)/N=C2/C=C(Sc3ncn[nH]3)C(=O)c3ccccc32)cc1 the results were Mcl1 Bid PPI 49.1, Mcl-1 Bim block 27.0, Mcl1 Noxa PPI 105.1*, Hck-Nef inh -2.1 and 14-3-3 Bad inh 78.5*[fluorescence artefact?].
Screening CNc1nc(-c2ccccc2)[n+](-c2ccc(C)cc2)s1 returned Mcl1 Bid PPI -29.4, Mcl-1 Bim block -4.0, Mcl1 Noxa PPI -6.5, Hck-Nef inh -3.4 and 14-3-3 Bad inh 46.9.
Screening COC(=O)c1c(NC(=O)c2cccnc2Cl)sc(C(=O)N(C)C)c1C returned Mcl1 Bid PPI -13.7, Mcl-1 Bim block -1.0, Mcl1 Noxa PPI 44.4, Hck-Nef inh 2.3, Pf gametocyte 16.4 and 14-3-3 Bad inh -3.7.
For CS/C(=N\S(=O)(=O)c1cccs1)Nc1ccc(F)c(Cl)c1 the results were Mcl1 Bid PPI -3.0, Mcl-1 Bim block -4.0, Mcl1 Noxa PPI 9.6, Hck-Nef inh 2.2, Pf gametocyte 58.5* and 14-3-3 Bad inh -8.8.
Screening O=C(O)CCCN1C(=O)/C(=C\c2ccco2)SC1=S returned Mcl1 Bid PPI -87.2, Mcl-1 Bim block -2.0, Mcl1 Noxa PPI 1.0, Hck-Nef inh 22.8, Pf gametocyte -5.1 and 14-3-3 Bad inh 3.5.
Screening Cc1ccc(-c2nn(-c3cc(Cl)ccc3[N+](=O)[O-])c(=O)c3ccccc23)cc1C returned Mcl1 Bid PPI -27.8, Mcl-1 Bim block 1.0, Mcl1 Noxa PPI 2.8, Hck-Nef inh 1.2, Pf gametocyte 2.7 and 14-3-3 Bad inh 5.8.
For O=C(ONc1ccc(N=NC(=O)c2ccccc2O)cc1)c1ccccc1 the results were Mcl1 Bid PPI 88.4*, Mcl-1 Bim block 0.0, Mcl1 Noxa PPI 84.0*, Hck-Nef inh 22.4, Pf gametocyte -9.4 and 14-3-3 Bad inh 10.9.
For COc1ccc(/C=C2\SC(=S)NC2=O)cc1OS(=O)(=O)c1ccc(NC(C)=O)cc1 the results were Mcl1 Bid PPI -2.7, Mcl-1 Bim block -11.0, Mcl1 Noxa PPI 34.2, Hck-Nef inh 30.2, Pf gametocyte -12.3 and 14-3-3 Bad inh -4.1.
For CCOC(=O)C(NCCCCl)c1ccccc1 (centres undefined) the results were Mcl1 Bid PPI -20.2, Mcl-1 Bim block 2.0, Mcl1 Noxa PPI 7.0, Hck-Nef inh -1.8, Pf gametocyte -9.7 and 14-3-3 Bad inh 72.9*.
Screening Cc1nc(NC2=NCN(CCCN3CCOCC3)CN2)nc2c(C)cccc12 returned Mcl1 Bid PPI -10.7, Mcl-1 Bim block 1.0, Mcl1 Noxa PPI 18.8, Hck-Nef inh 2.0 and 14-3-3 Bad inh -10.0.
Cc1ccc(S(=O)(=O)/N=C2/C=C(Sc3ncn[nH]3)C(=O)c3ccccc32)cc1 was read as Mcl1 Bid PPI 65.3*, Mcl-1 Bim block -7.0, Mcl1 Noxa PPI 98.0*, Hck-Nef inh 4.9 and 14-3-3 Bad inh 88.4*[fluorescence artefact?].
